Bioassay records: PubChem, National Center for Advancing Translational Sciences (NCATS)
Rows were chosen to be rich in hits. Some 2.7% of all compounds tested hit in one or more screens of this group.
ALOX12 inh – inhibitors of human 12S-lipoxygenase ALOX12; P18054; purified 12hLO, xylenol orange hydroperoxide absorbance; Potency, µM (series often up to 108 µM), without a hit: top-dose activity change, negative = inhibition, most hits filed as inhibitors; 580,000 compounds, 1.1% hits; AID 1671190; note: % is set by controls: 0 for no effect and ±100 for the full control effect
Target sequence (P18054 whole entry, looked up): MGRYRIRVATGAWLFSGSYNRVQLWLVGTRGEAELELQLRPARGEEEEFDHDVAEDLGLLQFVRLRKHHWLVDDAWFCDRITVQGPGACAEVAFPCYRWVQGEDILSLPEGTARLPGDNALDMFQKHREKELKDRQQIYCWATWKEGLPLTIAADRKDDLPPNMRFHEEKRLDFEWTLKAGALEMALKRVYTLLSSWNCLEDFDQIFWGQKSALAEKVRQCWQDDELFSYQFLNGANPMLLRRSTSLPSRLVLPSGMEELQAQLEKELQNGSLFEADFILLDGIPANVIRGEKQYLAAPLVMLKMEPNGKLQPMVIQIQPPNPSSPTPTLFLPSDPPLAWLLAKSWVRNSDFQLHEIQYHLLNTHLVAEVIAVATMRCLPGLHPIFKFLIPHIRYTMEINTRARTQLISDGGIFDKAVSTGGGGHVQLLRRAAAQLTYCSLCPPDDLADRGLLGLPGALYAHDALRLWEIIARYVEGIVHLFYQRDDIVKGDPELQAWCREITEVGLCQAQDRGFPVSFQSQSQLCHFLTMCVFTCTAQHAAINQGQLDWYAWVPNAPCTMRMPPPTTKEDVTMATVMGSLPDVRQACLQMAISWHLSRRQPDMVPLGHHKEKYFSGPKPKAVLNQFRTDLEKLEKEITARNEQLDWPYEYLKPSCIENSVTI
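Purified human 12hLO at 150 nM in 25 mM Hepes, 0.01% Triton X-100, pH 7.0, preincubated 15 min at room temperature with compound. Reaction started with 40 uM arachidonic acid, 30 min at room temperature. Hydroperoxide measured by Fe-xylenol orange, 573/405 nm absorbance ratio.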
ATXN viability – viability counter-screen for ATXN expression inhibitors | 400,000 compounds, 0.49% hits | Potency, µM (series often up to 56.7 µM), most hits filed as cytotoxic | S2 cells (HEK-293 line with an ATXN2-luciferase reporter) viability, CellTiter-Fluor protease fluorescence, 24 h; note: nearly all actives have a fitted effect of over 40% in size
ATXN2 expr inh – reduces ATXN2 reporter expression in HEK-293 cells. 360,000 compounds, 0.72% hits. Potency, µM (doses to about 57 µM), without a hit: top-dose activity change, negative = inhibition, hits mostly inhibitors. HEK-293 ATXN2-luciferase reporter, luminescence, 24 h; note: % is set by controls: 0 for no effect and ±100 for the full control effect; nearly all actives have a fitted effect of over 55% in size
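ATXN2-luciferase reporter cells (luciferase flanked by upstream and downstream ATXN2 gene portions) were treated 24 h at 37 °C with compounds at up to 57 uM. SteadyGlo luminescence gave expression; GF-AFC fluorescence gave viability.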
HepG2 viability – counter-screen for TGF-b inhibitors: cytotoxicity in HepG2 cells | HepG2 CAGA-GFP viability, ATP luminescence, 18 h | Potency, µM (titrated, usually from 46.1 µM), inactives show at the highest dose activity change, negative = cytotoxicity, usual class: cytotoxic | 410,000 compounds, 0.76% hits
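CellTiter-Glo luminescence gave cytotoxicity after 18 hours at 37 degrees C. The cells were HepG2 CAGA-GFP in 1% FBS DMEM, stimulated with 500 pg/mL TGF-beta after compound addition. %Activity was normalised to no-cell wells (complete cell-killing) and DMSO (no toxicity), and curves were fitted and classified.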
TGFb inhibitor – TGF-b pathway inhibition | HepG2 CAGA-GFP TGF-b/SMAD3 reporter, GFP fluorescence, 18 h; TGF-beta stimulated, 500 pg/mL final | Potency, µM (top dose mostly 46.1 µM), without a hit: at the top dose activity, negative = inhibition, most hits filed as inhibitors | 410,000 compounds, 1.2% hits; note: % is set by controls: 0 for no effect and ±100 for the full control effect; nearly all actives have a fitted effect of over 65% in size
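GFP signal (ex488/em500-530) from TGF-beta-stimulated HEPG2 CAGA-GFP cells, 500 pg/mL final, 18 h at 37 degrees C in DMEM plus 1% FBS, normalized to unstimulated and DMSO-stimulated controls.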
Numbers without * were called inactive; i = inactive; ? = inconclusive; . = not tested or not shown; ! = repeats disagree; [ ] = dose if it differs, or a comment. Calls come from the whole dose curve; as a rule, active = well fitted curve in the direction sought with a large enough effect; inconclusive = small, poorly fitted or top-dose-only effect, or another doubt; inactive = no such curve, though single readings can be large; an effect the other way counts as inactive or inconclusive. Potency is the fitted concentration of half-maximal effect.

SMILES | ALOX12 inh | ATXN viability | ATXN2 expr inh | HepG2 viability | TGFb inhibitor
O=C(CN1C(=O)COc2ccc(S(=O)(=O)N3CCCCCC3)cc21)NCc1ccc(Cl)cc1 | -8.4% | . | . | -4.3% | 10µM*
COc1cccc(NC(=O)Cn2nc(Cc3cccnc3)c3ccccc3c2=O)c1 | 10.8% | i | 1.6% | 2.4% | 3.7%
Cc1ccc(-c2cn3c(n2)sc2cc(C(=O)NCCCN4CCCCC4)ccc23)cc1 | -17.8% | . | . | 10µM* | -88.0%
Cc1ccc(OCCn2c(CNc3cccc(C)c3)nc3ccccc32)cc1 | 5.3% | i | -15.5% | -35.0% | 12.6µM*
CCCCNC(=O)c1ccc(C)c(NC(=O)c2ccccc2)c1 | 0.5% | . | . | . | .
CN(C)c1ccc(CNc2ncc(Br)cc2Br)cc1 | 0.7% | i | 31.9% | -40.1% | -2.6%
COC(=O)c1c(NC(=O)c2ccncc2)sc(C(=O)Nc2ccccc2)c1C | -6.1% | . | . | . | .
O=C(NCCCN1CCCCC1)c1ccc2c(c1)sc1nc(-c3ccc(F)cc3)cn12 | ? | i | ? | -51.0% | ?
CCCCC1=CC2=CC(=O)C(C)(OC(=O)c3cccs3)C(=O)C2=CO1 (centres undefined) | 28.2µM* | i | 1.7% | 3.3% | -3.9%
NCCCn1c(C(=O)c2cc(Cl)c(N)c(Cl)c2)c2ccc(C(F)(F)F)cc2[n+]1[O-] | ? | ? | -30.0% | -53.5% | -38.5%
Cc1cc(-c2cc3c(cn2)CN(Cc2ccccc2F)CCN3)ccn1 | -5.1%[176 µM] | . | . | . | .
C=CC[C@@H](CC(=O)N(CCO)Cc1ccccc1)C(=O)NC[C@@H](OC(=O)[C@@H](CC=C)Cc1ccc(F)cc1)c1ccccc1 | -2.0% | ? | ? | -24.9% | ?
CCN1CCc2c(C#N)c(N3CCCCC3)nc(NCc3ccccc3)c2C1 | ? | ? | -31.0% | 12.6µM* | 22.4µM*
CNC(=O)CSc1ccccc1OC | -10.1% | . | . | . | .
O=S(=O)(Cc1cc(Cl)nc(-c2ccccc2)n1)c1ccccc1 | 10.1% | ? | 31.6µM* | -18.3% | ?
S=C(NCCCc1ccccc1)Nc1ccc(Cl)cc1 | 39.8µM* | ? | 0.0% | -43.4% | ?
N#Cc1cccnc1N1CCN(c2nccc(N3CCCC(O)C3)n2)CC1 (centres undefined) | 46.9% | . | . | . | .
COc1ccc(-c2nc3cc(C)ccc3cc2CN2CCC(NC(C)=O)C2)cc1 (centres undefined) | 3.1% | . | . | . | .
c1ccc(CNCCCNCCCCNCCCNCc2ccccc2)cc1 | -14.8% | ? | 28.2µM* | 7.94µM* | ?
c1coc(CNc2nc(NCc3ccco3)c3ccccc3n2)c1 | . | . | . | -12.0% | 0.708µM*
CC(=O)C1=C(O)C(=O)N(CCc2c[nH]c3ccccc23)C1c1ccccc1 (centres undefined) | ? | i | . | -5.6% | -5.8%
CCOC(=O)C(CC)(CC)C(=O)/C=C/c1cccc(Br)c1 | 265.4% | ? | ? | -115.8% | 14.1µM*
COc1ccccc1OCCN1CSC(=S)N(C)C1 | -22.0% | ? | 28.2µM* | -21.5% | ?
OC[C@H]1O[C@@H](n2cnc3c(NCc4ccco4)ncnc32)[C@H](O)[C@@H]1O | -9.5% | ? | ? | -64.6% | ?
CCc1ccc(NC(=O)c2cc3ncccn3n2)cc1 | -14.0% | . | . | . | .
SMILES | ALOX12 inh | ATXN viability | ATXN2 expr inh | HepG2 viability | TGFb inhibitor
Cc1cccc(NC(=O)c2ccc([N+](=O)[O-])o2)n1 | 0.0% | ? | -21.5% | 25.1µM* | ?
O=C1CCCN1CCCNCC1CCCCC1 | 46.9% | . | . | . | .
Cc1cc(C)c(C(=O)Cn2cnc3c2c(=O)n(C)c(=O)n3C)cc1C | 4.6% | . | . | . | .
O=C(CCC(=O)Nc1ccc(Br)cc1)N/N=C/c1ccccc1F | 10.1% | i | 5.8% | 1.78µM* | -25.2%
O=C(NC(Cc1c[nH]c2ccccc12)C(=O)O)OCC1c2ccccc2-c2ccccc21 (centres undefined) | 35.5µM* | i | 13.2% | 5.0% | -3.3%
O=C1c2ccccc2NC(c2ccc(-c3ccc(C(F)(F)F)cc3)o2)N1O (centres undefined) | 28.2µM* | ? | ? | -27.7% | ?
O=C(O)c1ccc(Nc2nc(-c3ccc(Cl)cc3)cs2)cc1O | 10µM* | . | . | . | .
CC(=O)N1CCC(C(=O)N2CCN(S(=O)(=O)c3ccc(Cl)s3)CC2)CC1 | 1.9% | i | -9.6% | 14.1µM* | -15.8%
CCCCCCCCCCCCCCCC(O)C[N+](C)(C)CCO (centres undefined) | 15.8µM* | ? | -29.7% | -99.6% | ?
O=C(c1ccoc1)N1CCN(c2cc(-c3ccccc3)nc3cc(-c4ccccc4)nn23)CC1 | ? | ? | ? | -36.6% | ?
COc1ccc2sc(N(CCN(C)C)C(=O)/C=C/c3cccs3)nc2c1 | -11.6% | ? | . | 20µM* | ?
Cc1ccc(C2=NN(C(=O)Cn3nnc(-c4ccc(C(N)=O)cc4)n3)C(c3ccco3)C2)cc1 (centres undefined) | 28.2µM* | . | . | . | .
CC1(C)CCN2CCC(C)(C)c3c(O)ccc1c32 | ? | ? | 3.16µM* | -17.9% | 60.7%
CCCOc1cccc(C(=O)Nc2cc(-c3nc4ccccc4[nH]3)ccc2C)c1 | -5.3% | 20µM* | ? | -28.7% | ?
O=C(c1ccoc1)N1CCC2(CC1)NC(=O)N(c1ccccc1Cl)N2 | 1.26µM* | . | . | . | .
O=C(CCc1ccnc(N2CCCC2)c1)NCc1cccc(Cl)c1 | 38.1% | . | . | . | .
CC1(C)Cc2c(C#N)c(Nc3ccccc3)n3c(SCC(=O)N4CCCCC4)nnc3c2CO1 | -26.8% | . | . | . | .
Cc1ccc(/C=C2\SC(=S)N(C(Cc3ccccc3)C(=O)O)C2=O)cc1 (centres undefined) | 35.5µM* | ? | 0.8% | -27.9% | -3.6%
CCOC(=O)c1ccc(NC(=O)c2ncoc2-c2ccc(OC)cc2)cc1 | -4.1% | . | . | . | .
CC(NC(=O)C1CCCc2ccccc21)c1cccc(Cl)c1 (centres undefined) | -66.0% | . | . | . | .
COCCC(=O)N[C@H]1CC[C@]2(C)CCC([C@H](C)C(=O)N(C)Cc3ccccc3)[C@H](O)[C@H]2[C@@H]1C (some centres undefined) | -1.6% | . | . | . | .
Cn1c(=O)c2c(O)c(Cc3ccccc3)c(=O)n(C)c2n(C)c1=O | -9.1% | i | 24.0% | 3.2% | 18.8%
Cc1ccc(-c2nccc(N3CCC(O)C3)n2)c(C)c1 (centres undefined) | 35.5µM* | . | . | . | .
CCc1ccc(S(=O)(=O)N2C[C@@H]3C(=O)N(C(CC)c4cccs4)C(=O)[C@@H]3C2)cc1 (some centres undefined) | 8.7% | . | . | . | .
COC(=O)C1=C(C)NC(=O)/C1=C\c1cc(C)n(-c2ccccc2)c1C | ? | ? | 44.7% | -3.1% | 1.4%
Cc1ccc(-c2cc(C(=O)Nc3nccs3)c3ccccc3n2)cc1 | -7.5% | . | . | . | .
Clc1ccccc1C(c1ccccc1)(c1ccccc1)n1ccnc1 | ? | ? | ? | 20µM* | ?
